Tested on: VDR:RXRa (NR concentration 270 nM, RXRa partner concentration 90 nM)
Assay: PBM binding z-score (relative to random genomic background probes); higher = stronger binding; sequences stand for … in GC…GCGATTGACAGCGTAGAATGAAGG
Description: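 Protein-binding microarray (Agilent 4x180K custom design, double-stranded 60-nt probes: 5' GC cap, 34-nt variable region, 24-nt constant primer region; full probe sequence given). Purified or IVT nuclear receptor:RXRα heterodimers (3:1 NR:RXRα, mostly 270:90 nM) or homodimers were incubated for 1 h in PBS with 2% milk and no ligand, then detected with Alexa488 antibodies. Fluorescence from o1-orientation probes (~5 replicates averaged) was converted to z-scores against 500 random hg19 background probes. Variable regions are seed direct-repeat (DR0–DR5) sites, all their single-nucleotide variants and half-site ablations.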

Going from TCTGCAAGGTCAGTTGGTCAGCTAACGAGCTGCC to CCAACTAGGTCAAGAGGTCAAAGTCCGCTTCCCG, the PBM binding z-score rises from 2.19 to 6.1.

Compared with TCGTATAGGTAATACAGGTGAAAGTCGGCATCTA, AGAACGAGGGCACGCTGAGTTGACAGCAGAGTAG is higher in PBM binding z-score: 0.991 for the first, 2.32 for the second.

Going from GGGACTGGGGCATCAGCAGGTTACCATAACTTAA to ACTAGCAAGCCAAGTTTGGGTCACTCAAACAAAG, the PBM binding z-score falls from 0.674 to 0.188.

First: ACTAGTTGGTCAGTTGAGGTCACACACAATTCGG
Second: TCTAGTTGCTCACGGAGGTCACACACGACGGGTA
The PBM binding z-score of the first is higher: 4.65 for the first, 3.64 for the second.

First: TGTCAAAGTTCAAAGGTACCGTAAGTATCCACAC
Second: CGAATTAGGTCAGAACAGGACAGTGAAGGATGAT
The PBM binding z-score of the first is higher: 4.41 for the first, 0.932 for the second.

Compared with ATCTCTAGGGAACCAAGTTCAGTGAATGCCGAAC, CCGACTGGGGCAAGGTTAGCATAACGCACAGCCA is lower in PBM binding z-score: 2.1 for the first, -0.429 for the second.

First: CGTCCAAGGTCAGAGAAGTCAGTGAATGCCGAGT
Second: GGAACGAGTGCATTCGAGTTGATAGCATGGCGAT
The PBM binding z-score of the first is higher: 3.15 for the first, 2.95 for the second.

Going from CCTACTGGGCCAAGGACATTGATCAGTCAAAGCA to TCTAGCAGGCCTGAGGGTCACTCAAGAGGTACGG, the PBM binding z-score rises from -0.496 to 1.9.

First: CCTTACGGGTCAAGTTTATAGCACGGGTGGTACG
Second: CTACCAAGGTGAACAAGGTCGTGGATTACTATTC
The PBM binding z-score of the first is lower: 3.9 for the first, 5.77 for the second.

Compared with GCTGCTAGGTCAACTGATGATCAGCTAAAGCTCG, CCTATTAGTTGACCGTAAGGGCAACCGAAGCTCG is lower in PBM binding z-score: 1.38 for the first, 0.821 for the second.

First: TCTAGCAGGCCAGAGGGACACTCAAGAGGTACGG
Second: CCTAGTTAGTCAGGAGGTCACACACCGGATATGA
The PBM binding z-score of the first is lower: -0.463 for the first, 3.97 for the second.

Going from CGAACCAGGGCATGAGTTGATAGCAAATGCCGAT to TCGAGTAGGTTACGGGCATTCAGAATGGCGTCGA, the PBM binding z-score falls from 0.253 to -0.46.

First: CAAACTAGGTCACGAAAGGACAAAGTCGAATGAC
Second: CCTACTGGGCCAAAGGTCATTGATTCCAATGCTC
The PBM binding z-score of the first is lower: 4.23 for the first, 4.75 for the second.

Going from TCATAAAGGTAAATGCTAGGTGAAAGTCCGATCT to CAAACTAGGTCATGAAAGGTCAAAGTCGAATGAC, the PBM binding z-score rises from 0.918 to 6.73.

Going from TCTATTAGTTGATTAAGGCAACCGAAACAGCGGA to TATACAGGGTCAAAGGCCAGAGTTCGAATGTCGA, the PBM binding z-score rises from 0.578 to 5.34.

Compared with TCTAGTAGATCAAGCAGGTTAAGAAAGCCTGAGT, GGACCAAGGTGAATAGGTCGTTGATGAGTAGGCG is higher in PBM binding z-score: 0.576 for the first, 0.886 for the second.

First: CTCGAAAGGTCGGTTGAGGTGAGTATTCGGATAA
Second: ATCTCTAGGTAAGACTGAGTTCAGTGAAGAACGC
The PBM binding z-score of the first is lower: 2.16 for the first, 2.75 for the second.

Going from GCTAGCAGGCCATTTGGGTCACTCAATGACGGGC to GCTATTAGTTGAAAGGGAAACCGAATGATTCTCG, the PBM binding z-score falls from 0.933 to 0.00748.

Compared with CCTAGCAGGCCAGGGTCACTAAAGCATTTCGCTT, CCTAGTTGCTCAAGGTCACACACGCTATAGGTAC is higher in PBM binding z-score: 2.08 for the first, 4.26 for the second.

First: CAGACTGGGGCAGAAAGGTTACCATACCATCCGG
Second: TCATATTGGTAAAAGGTGAAAGTCGGTGTGGTAA
The PBM binding z-score of the first is lower: 1.44 for the first, 1.64 for the second.
